Sm TGR inh: inhibitors of Schistosoma mansoni thioredoxin glutathione reductase. Potency, µM (doses to about 114 µM), without a hit: at the highest dose activity change, negative = inhibition, most hits filed as inhibitors. purified TGR, DTNB reduction, TNB absorbance 405 nm. 360,000 compounds, 3% hits; note: nearly all actives have a fitted effect of over 60% in size
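First, TGR (20 nM dispensed) and NADPH were mixed with compound. Second, a 15 min room-temperature incubation followed. Third, further NADPH and then DTNB were added to start the reaction. Finally, TNB absorbance was monitored kinetically.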
AmpC detergent: blocks E. coli AmpC beta-lactamase in detergent assay; P00811; AmpC hydrolysis of nitrocefin, absorbance 480 nm, 0.01% Triton; Potency, µM (series often up to 114 µM), without a hit: at the top dose activity change, negative = inhibition, usual class: inhibitors; 370,000 compounds, 0.041% hits;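 note: 0% = no-compound wells and -100% = no-enzyme wells; nearly all actives have a fitted effect of over 25% in size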
Target sequence (P00811 whole entry, looked up): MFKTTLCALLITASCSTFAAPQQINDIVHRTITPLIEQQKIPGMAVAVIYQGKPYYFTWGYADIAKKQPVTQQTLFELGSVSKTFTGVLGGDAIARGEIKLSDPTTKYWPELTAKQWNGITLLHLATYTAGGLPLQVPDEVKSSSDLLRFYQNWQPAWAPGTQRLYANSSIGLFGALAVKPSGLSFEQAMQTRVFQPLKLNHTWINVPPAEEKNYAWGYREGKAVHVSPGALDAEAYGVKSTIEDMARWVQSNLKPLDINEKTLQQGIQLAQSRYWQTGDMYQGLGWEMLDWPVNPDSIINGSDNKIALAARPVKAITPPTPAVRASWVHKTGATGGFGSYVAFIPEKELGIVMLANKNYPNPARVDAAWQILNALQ
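AmpC (5.3 nM in the dispensed reagent) in 20 mM phosphate pH 7.0 with 0.01% (detergent screen) or 0.0001% Triton X-100 was preincubated with compounds for 15 min at room temperature. Nitrocefin was then added from an 800 uM solution, and hydrolysis was followed at 480 nm.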
AmpC inh no detg: AmpC beta-lactamase inhibition without detergent; AmpC nitrocefin hydrolysis, absorbance 480 nm, 0.0001% Triton; 330,000 compounds, 0.52% hits; AID 485341; Potency, µM (series often up to 57.1 µM), inactives show top-dose activity change, negative = inhibition, actives largely listed as inhibitors;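 note: plate controls were no compound for no effect and no enzyme for full effect; nearly all actives have a fitted effect of over 20% in size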
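20 mM phosphate pH 7.0 + 0.01% (detergent screen) or 0.0001% Triton X-100; 5.3 nM AmpC reagent; cpd preinc 15 min RT; nitrocefin (800 uM stock) to start; A480 q20 s × 4 min; Activity was normalised to no-enzyme and no-compound control wells.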
An asterisk follows results filed as active; u = inconclusive; x = not tested or not shown. This is a sample that favours compounds with a hit; in the whole collection about 3.3% have one here. Calls come from the whole dose curve; as a rule, active = well fitted curve in the direction sought with a large enough effect; inconclusive = small, poorly fitted or top-dose-only effect, or another doubt; inactive = no such curve, though single readings can be large; an effect the other way counts as inactive or inconclusive. Unless noted, % is set by controls: 0 for no effect and ±100 for the full control effect; potency is the fitted concentration of half-maximal effect.

SMILES	Sm TGR inh	AmpC detergent	AmpC inh no detg
Cc1ccc(NNC(N)=S)cc1Cl	40µM*	-12%	-26%
COc1ccc(OC)c(NC(=O)c2c(NCc3ccc(C)o3)sc3c2CCC(C)C3)c1 (configuration not stated)	40µM*	1%	x
Cc1cc2nc(-c3ccc(OCc4ccc(F)cc4)cc3)cc(C(F)(F)F)n2n1	4%	-5%	x
S=C(NCc1cccnc1)Nc1cccc2ccccc12	32µM*	2%	-27%
O=C1CC(N2CCOCC2)C(=O)N1c1cccc(Cl)c1 (configuration not stated)	u	-6%	-19%
Cn1cnnc1Sc1cc(N2CCN(S(=O)(=O)c3ccccc3)CC2)ccc1[N+](=O)[O-]	4%	0%	45%
N#Cc1ccc(N2C(=O)[C@@H]3C(C(=O)c4ccc5ccccc5n4)=NN[C@@H]3C2=O)cc1	50µM*	-9%	-52%
O=C(NCCc1cccs1)c1ccc(CS(=O)Cc2ccc(Cl)cc2)o1 (configuration not stated)	45µM*	1%	23%
O=C(O)/C=C\C(=O)Nc1ccccc1C(=O)N1CCN(c2ccc(Cl)cc2)CC1	50µM*	1%	-11%
Cc1cnc(C(=O)Nc2cccc3ncccc23)cn1	3%	2%	-18%
Cc1nn(-c2ccccc2)c2nc(C(F)(F)F)[nH]c(=O)c12	-1%	u	-13%
CCOc1cccc(C2C(C#N)=C(N)Oc3cc(C)oc(=O)c32)c1OCC (configuration not stated)	0%	-15%	-2%
Cc1ccc(/C=C/C(=O)NCCc2cccc(Cl)c2)o1	2.5µM*	-7%	-25%
O=C(CCCn1c(=O)c2ccccc2n(Cc2ccc(F)cc2Cl)c1=O)NCCc1ccc(Cl)cc1	u	13%	x
COc1ccc(OC)c(-n2cnc3cc(C(=O)NCCc4ccccc4)ccc32)c1	8%	-2%	x
CCOc1ccc2[nH]c(SCC(=O)OC)c([N+](=O)[O-])c2c1	45µM*	4%	-19%
CCOc1ccc(CC(=O)NNC(=S)NC)cc1	10%	5%	-5%
CCOC(=O)C1(C(=O)OCC)CC1c1ccccc1 (configuration not stated)	0%	1%	4.5µM*
COc1ccc(NC(=O)C(c2ccccn2)N(C(C)=O)c2ccc(C)cc2)cc1 (configuration not stated)	-4%	-4%	-20%
C/C=C\C(=O)Nc1cccc(C2=NOC3(C2)C[C@@H](C(N)=O)N(C(=O)C2(C)CC2)C3)c1 (some centres not stated)	-1%	0%	10%
CCOC(=O)c1c(C)oc2nc(C)nc(NCc3ccc(F)cc3)c12	1%	15%	x
Cc1nn(C)c(C)c1S(=O)(=O)NC1CCCC1	4%	-11%	-13%
O=C(Nc1ccccc1N1CCCC1)c1cc(S(=O)(=O)N2CCOCC2)ccc1Cl	4%	3%	35%
COc1ccc(-n2c(SCc3ccccc3)nc3c([nH]c4ccccc43)c2=O)cc1	2%	6%	x
Cn1c(=O)n(C)c2cc3[nH]cnc3cc21	5%	11%	-12%
SMILES	Sm TGR inh	AmpC detergent	AmpC inh no detg
Cc1ccc(CNC(=O)c2ccc(Cl)c(S(N)(=O)=O)c2)n1C	u	-2%	10%
Cc1ccc(-c2ccc(CCC(=O)O)n2NC(=O)c2ccc([N+](=O)[O-])cc2)cc1	u	6%	-15%
O=C(CCS(=O)(=O)c1ccccc1)Nc1ccc2c(c1)OCO2	20µM*	-5%	-13%
Cc1ccc(C)c(N2CCN(C(=O)c3cc4c(=O)n(Cc5ccccc5)ccc4nc3C)CC2)c1	-1%	-5%	x
COc1ccc(-c2nc(Cn3c(SCc4cccc(C(F)(F)F)c4)nc4cccnc43)c(C)o2)cc1OC	5%	10%	x
COc1cc(CN2CCCCCC2)cc(OC)c1	100µM*	5%	-5%
CN(C)c1ccc(C(c2nnnn2C(C)(C)C)N2CCN(C(=O)c3ccco3)CC2)cc1 (configuration not stated)	16µM*	u	42%
Cc1cccc(OCC(=O)NCC2(N3CCN(C)CC3)CCCCC2)c1C	-4%	21%	x
CCN(CC)C(=O)c1sc2c(c1C)c(=O)n(CCc1ccccc1)c(=O)n2Cc1ccc(F)cc1Cl	6%	4%	x
COC(=O)CCCC1=CC2=CC(=O)C(C)(OC(=O)CCc3ccccc3)C(=O)C2=CO1 (configuration not stated)	u	-1%	-16%
COc1ccc(Br)cc1CN(C)C(C)C(=O)Nc1cccc(C(C)=O)c1 (configuration not stated)	22µM*	6%	58%
COc1ccccc1NC(=S)N(Cc1ccccc1)Cc1cccs1	3%	-3%	-27%
O=C(Nc1ccccc1N1CCCCC1)c1ccc(-c2cccc(Cl)c2)o1	-8%	6%	-56%
CC(=O)c1ccc(-n2c(C)ccc2-c2ccccc2)cc1	-32%	u	-15%
COc1ccc(N2C(=O)CC(N3CCCC4CCCCC43)C2=O)cc1 (configuration not stated)	11µM*	-3%	-11%
Cc1ccc(C)c(NC(=S)Nc2cccnc2)c1	u	-11%	-12%
CCOc1ccccc1N1CCN(S(=O)(=O)c2ccc(C3CCCCC3)cc2)CC1	7%	1%	x
Cc1ccc(C(=O)C2=C(O)C(=O)N(Cc3ccco3)C2c2cccc(Br)c2)o1 (configuration not stated)	11µM*	4%	-25%
O=C(CCl)c1ccc2c(c1)CCN2C(=O)C1CCCCC1	1.3µM*	-2%	-27%
CN1CCc2c(sc(NC(=O)c3ccc(S(=O)(=O)N4CCCCCC4)cc3)c2C(N)=O)C1	-22%	-8%	106%
Cc1ccc(Cl)cc1N1CCN(C(=O)C2CCN(S(=O)(=O)Cc3ccccc3)CC2)CC1	-30%	15%	x
CC(C)CCNC(=O)c1ccc2nc(CCc3ccccc3)oc2c1	1%	21%	x
C=CCn1c(-c2ccc(OC)cc2)nc2nc3ccccc3nc21	-24%	-12%	-24%
CCC(=O)N1CCCc2cc(S(=O)(=O)N3CCC(C(=O)Nc4ccccc4CC)CC3)ccc21	-11%	1%	x
CN1C(=O)CC(N2CCN(C(=O)CN3CCCC3)CC2)C1=O (configuration not stated)	-4%	-15%	-16%
CCc1ccc(/C=C2\Oc3c(ccc(O)c3CN3CCN(C)CC3)C2=O)cc1	-16%	1%	92%

Bioassay records (PubChem)
